Active and inactive are the calls of the source.

Data on 13 compounds can be found in PubChem BioAssay.

For experiment [1], the system named is PRMT1 (protein arginine N-methyltransferase 1). Put plainly: PRMT1 binders on small-molecule microarrays, primary screen, biochemical, small-molecule microarray, 635 nm fluorescence (AID 1088).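 Note: binding of Prmt1 protein to compounds spotted on small-molecule microarray slides.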 Conditions: small-molecule microarray binding, higher = more signal.
The nature of experiment [2]: yeast growth modulation, basal conditions, primary screen, YJM789 clinical isolate, OD600, 24 h (AID 1089).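 Note: growth of clinical yeast isolate S. cerevisiae YJM 789 seeded 1000 cells per well; test concentration not given here.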 Conditions: S. cerevisiae YJM789 growth, higher = more signal, called active from +8 up or from −8 down.
Experiment [3] can be described thus: fission yeast growth modulation, primary screen, strain 972, OD600, 24 h, no modulator (AID 1090).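 Note: basal condition with compound alone and no growth modifier present; test concentration not given here.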 Conditions: S. pombe 972 growth, higher = more signal, called active from +8 up or from −8 down.
Experiment [4] can be described thus: S. cerevisiae growth modulation with rapamycin, primary screen, strain BY4716, OD600, 96 h (AID 1091). Note: test concentration not given here. Conditions: higher = more signal, called active from +8 up or from −8 down.
Experiment [5] addresses Torsin-1A-interacting protein 2 (Homo sapiens) (UniProt Q8NFQ8). Put plainly: LULL1 binders on small-molecule microarray, primary screen, cell lysate, human LULL1 lysate, 635/667 nm fluorescence (AID 1092).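 Note: probe is lysate of COS7 cells overexpressing human LULL1; score merges per-feature 667 nm fluorescence with signal-to-noise.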 Conditions: hLULL1 lysate binding, 635 nm fluorescence, higher = more signal.
Experiment [6] can be described thus: E. coli growth modulation, two-sided OD650, primary screen, E. coli filamentation project, strain DRC41, 24 h (AID 1093).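 Note: MC1000 strain lacking acrAB efflux and sulA so SOS filamentation is blocked; test concentration not given here.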 Conditions: OD650, 24 h, higher = more signal, called active from +8 up or from −8 down.
Experiment [7] can be described thus: small-molecule microarray binders of probe aLefty2, primary screen, biochemical, biotinylated probe, 635/667 nm fluorescence (AID 1094).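 Note: score merges spot fluorescence near 667 nm with spot signal-to-noise ratio.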 Conditions: higher = more signal.
For experiment [8], the system named is Noggin (protein binding on small-molecule microarray). Briefly: Noggin binders on small-molecule microarray, primary screen, biochemical, 635/667 nm fluorescence (AID 1095).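 Note: score merges 667 nm feature fluorescence with signal to noise over triplicate slides.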 Conditions: 635 nm fluorescence, higher = more signal.
For experiment [9], the target named is Neurogenic locus notch homolog protein 3 (Homo sapiens) (UniProt Q9UM47). Briefly: NOTCH3 binders on small-molecule microarray, primary screen, biochemical, 635/667 nm fluorescence (AID 1096). Conditions: NOTCH3 binding, 635 nm fluorescence, higher = more signal.
The nature of experiment [10]: small-molecule microarray binders of probe aEGFR, primary screen, biochemical, biotinylated probe, 635/667 nm fluorescence (AID 1097).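 Note: probe is a biotinylated anti-EGFR antibody binding compounds printed on slides; score combines fluorescence near 667 nm and signal to noise of each spot.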 Conditions: higher = more signal.

Sequence of Neurogenic locus notch homolog protein 3 (Homo sapiens) (Q9UM47 whole entry, looked up): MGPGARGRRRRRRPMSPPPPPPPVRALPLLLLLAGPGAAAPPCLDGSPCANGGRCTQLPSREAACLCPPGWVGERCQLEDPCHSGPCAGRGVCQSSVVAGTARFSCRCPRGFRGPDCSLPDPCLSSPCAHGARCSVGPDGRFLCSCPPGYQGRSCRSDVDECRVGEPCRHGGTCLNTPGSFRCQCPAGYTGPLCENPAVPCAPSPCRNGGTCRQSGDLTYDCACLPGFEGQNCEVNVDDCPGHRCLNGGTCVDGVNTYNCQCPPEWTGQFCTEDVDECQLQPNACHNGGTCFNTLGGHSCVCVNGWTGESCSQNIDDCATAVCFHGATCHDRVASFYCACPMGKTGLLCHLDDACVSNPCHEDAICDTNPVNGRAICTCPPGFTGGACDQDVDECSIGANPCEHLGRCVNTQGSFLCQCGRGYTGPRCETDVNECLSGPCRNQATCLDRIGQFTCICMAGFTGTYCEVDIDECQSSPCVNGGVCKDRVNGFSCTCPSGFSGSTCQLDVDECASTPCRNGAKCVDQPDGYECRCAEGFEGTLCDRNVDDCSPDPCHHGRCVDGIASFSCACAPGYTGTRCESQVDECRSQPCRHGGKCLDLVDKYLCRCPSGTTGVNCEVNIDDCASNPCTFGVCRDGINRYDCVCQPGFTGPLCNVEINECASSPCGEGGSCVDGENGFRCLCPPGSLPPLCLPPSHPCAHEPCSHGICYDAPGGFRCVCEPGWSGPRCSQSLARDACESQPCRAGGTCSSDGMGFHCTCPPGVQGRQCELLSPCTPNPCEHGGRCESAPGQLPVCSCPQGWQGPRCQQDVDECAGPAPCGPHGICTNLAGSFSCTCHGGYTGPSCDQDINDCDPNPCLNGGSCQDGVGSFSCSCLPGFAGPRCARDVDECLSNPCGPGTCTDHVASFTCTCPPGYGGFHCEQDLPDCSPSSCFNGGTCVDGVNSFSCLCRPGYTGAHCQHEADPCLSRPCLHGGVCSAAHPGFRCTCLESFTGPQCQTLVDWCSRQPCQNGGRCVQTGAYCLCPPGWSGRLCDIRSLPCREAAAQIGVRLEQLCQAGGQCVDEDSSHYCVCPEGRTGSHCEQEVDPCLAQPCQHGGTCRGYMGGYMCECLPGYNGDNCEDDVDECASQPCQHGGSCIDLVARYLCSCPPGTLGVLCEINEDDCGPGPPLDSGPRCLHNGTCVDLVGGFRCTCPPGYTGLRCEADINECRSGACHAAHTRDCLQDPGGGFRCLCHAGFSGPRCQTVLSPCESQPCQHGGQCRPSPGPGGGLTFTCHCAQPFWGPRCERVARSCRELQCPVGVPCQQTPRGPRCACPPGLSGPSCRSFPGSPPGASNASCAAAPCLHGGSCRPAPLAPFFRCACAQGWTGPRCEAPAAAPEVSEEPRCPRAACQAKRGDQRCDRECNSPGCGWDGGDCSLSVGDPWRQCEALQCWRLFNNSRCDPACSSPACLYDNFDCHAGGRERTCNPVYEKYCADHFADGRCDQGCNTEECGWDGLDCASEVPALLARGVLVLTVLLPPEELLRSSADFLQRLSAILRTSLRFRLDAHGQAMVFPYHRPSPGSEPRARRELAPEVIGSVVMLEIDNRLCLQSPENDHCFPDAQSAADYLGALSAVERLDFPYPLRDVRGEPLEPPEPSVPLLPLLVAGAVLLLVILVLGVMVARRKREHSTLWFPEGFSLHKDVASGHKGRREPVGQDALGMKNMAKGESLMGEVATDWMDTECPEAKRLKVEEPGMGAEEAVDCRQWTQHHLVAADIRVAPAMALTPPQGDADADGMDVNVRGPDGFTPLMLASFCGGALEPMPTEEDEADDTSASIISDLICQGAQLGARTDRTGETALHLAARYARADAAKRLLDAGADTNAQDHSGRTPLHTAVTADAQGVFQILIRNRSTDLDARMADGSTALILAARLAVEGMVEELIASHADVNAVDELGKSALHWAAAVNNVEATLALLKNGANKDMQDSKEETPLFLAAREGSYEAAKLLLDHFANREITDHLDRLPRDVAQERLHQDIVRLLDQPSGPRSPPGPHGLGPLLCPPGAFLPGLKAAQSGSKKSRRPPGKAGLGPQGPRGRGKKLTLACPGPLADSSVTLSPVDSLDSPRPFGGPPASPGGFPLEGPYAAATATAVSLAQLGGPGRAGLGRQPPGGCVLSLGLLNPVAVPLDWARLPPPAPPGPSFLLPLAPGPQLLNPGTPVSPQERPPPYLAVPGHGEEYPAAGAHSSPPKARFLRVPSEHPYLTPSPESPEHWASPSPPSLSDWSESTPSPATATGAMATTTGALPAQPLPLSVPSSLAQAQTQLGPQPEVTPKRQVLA
Sequence of Torsin-1A-interacting protein 2 (Homo sapiens) (Q8NFQ8 whole entry, looked up): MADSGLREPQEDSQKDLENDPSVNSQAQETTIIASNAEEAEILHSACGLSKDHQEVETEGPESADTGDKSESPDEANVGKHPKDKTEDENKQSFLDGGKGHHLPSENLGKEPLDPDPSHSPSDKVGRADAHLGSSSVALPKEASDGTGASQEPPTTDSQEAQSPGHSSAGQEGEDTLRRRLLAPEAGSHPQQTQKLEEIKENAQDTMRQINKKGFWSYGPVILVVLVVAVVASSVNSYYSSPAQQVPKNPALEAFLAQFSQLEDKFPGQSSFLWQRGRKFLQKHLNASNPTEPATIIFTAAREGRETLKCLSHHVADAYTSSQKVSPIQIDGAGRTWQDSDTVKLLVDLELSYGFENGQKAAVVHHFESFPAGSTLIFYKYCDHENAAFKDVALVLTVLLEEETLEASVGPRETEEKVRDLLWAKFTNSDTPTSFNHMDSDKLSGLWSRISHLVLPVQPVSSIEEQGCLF

In the case of `COc1ccc([Si](C)(C)[C@H]2[C@H](CCn3cc(CCO)nn3)O[C@@]3(C(=O)N(Cc4ccc(N5CCOC5=O)cc4)c4ccccc43)[C@@H]2C)cc1`, the composite z-score was 1.37 in experiment [1]; 1.31 in [5]; -0.103 in experiment [7]; 0.42 in experiment [8]; 0.928 in experiment [9]; -0.212 in experiment [10]. Moreover, the z-score in [2] was 1.02 (inactive); in experiment [3] it was 0.928 (inactive); in experiment [4], 4.55 (inactive); in experiment [6], 1.01 (inactive).
Take `COC(=O)[C@@]1(Cc2ccc(OC)cc2)[C@H]2c3cc(C(=O)N4CCCC4)n(Cc4ccccn4)c3C[C@H]2CN1C(=O)c1ccccc1`: the composite z-score in experiment [1] was 0.897; in experiment [5], 3.86; in [7] it was 0.346; in experiment [8], -0.404; in [9], 0.979; in experiment [10], 0.155. The z-score in experiment [2] was 0.627 (inactive); in experiment [3] it was 0.482 (inactive); in [4], 1.33 (inactive); in experiment [6], 0.245 (inactive).
Consider `[N-]=[N+]=NCc1ccccc1[C@@H]1OC(c2ccc(OCCCO)cc2)=N[C@]1(Cc1ccccc1)C(=O)N1CCCCC1`, for which the composite z-score in experiment [1] was 1.15; in [5], 2.74; in [7], 0.332; in [8], 1.46; in [9] it was 1.07; in [10], 0.193. The z-score is -0.202 (inactive) in experiment [2], -1.09 (inactive) in [3], 1.66 (inactive) in experiment [4] and 1.47 (inactive) in [6].
Regarding `COCCOC(=O)N1C(=O)[C@@]2(c3cc(C#Cc4ccc(OC)cc4)ccc31)[C@H](C(=O)N1CCN(c3ncccn3)CC1)[C@H]1C(=O)O[C@H](c3ccccc3)[C@H](c3ccccc3)N1[C@@H]2c1ccc(O)cc1`, the composite z-score in experiment [1] was 0.344; in [5] it was 0.78; in experiment [7], -0.247; in experiment [8] it was 0.587; in [9], 0.213; in [10], -0.0978. The z-score in experiment [2] was -1.94 (inactive); in experiment [3], -0.197 (inactive); in [4], 0.872 (inactive); in experiment [6] it was 0.313 (inactive).
In the case of `COc1ccc(C#Cc2ccc3c(c2)[C@]2(C(=O)N3)[C@H](C(=O)NC[C@H](O)c3ccccc3)[C@H]3C(=O)O[C@H](c4ccccc4)[C@H](c4ccccc4)N3[C@@H]2c2ccccc2OCCO)cc1`, the composite z-score in experiment [1] is 1.54; in experiment [5] it was 2.94; in experiment [7], 0.0179; in experiment [8], 1.4; in experiment [9], 1.06; in experiment [10], -0.0192. Besides, the z-score in experiment [2] was 2.23 (inactive); in experiment [3], 2.01 (inactive); in experiment [4], 4.39 (inactive); in experiment [6] it was 0.413 (inactive).
As to `[N-]=[N+]=NCc1ccccc1C[C@@]1(C(=O)N2CCOCC2)N=C(c2ccc(OCCCO)cc2)O[C@@H]1c1ccccc1CN=[N+]=[N-]`, the composite z-score in experiment [1] came to 1.58; in experiment [5] it was 3.28; in [7], 0.743; in experiment [8] it was 0.631; in [9], 0.967; in experiment [10], 0.662. In addition, the z-score was 0.466 (inactive) in experiment [2], -0.559 (inactive) in experiment [3], 28 (active) in [4] and 0.291 (inactive) in [6].
Take `O=c1cccc(C=Cc2ccccc2)o1`: the composite z-score in experiment [1] was -0.127; in experiment [5], -0.756; in experiment [7] it was -0.214; in experiment [8] it was 0.104; in experiment [9] it was -1.13; in experiment [10] it was -0.142. The z-score in experiment [2] is -0.411 (inactive); in experiment [3], -1.06 (inactive); in experiment [4], 1.14 (inactive); in experiment [6], 0.573 (inactive).
In the case of `CCOC(=O)C[C@H]1[C@H](OC(=O)Cc2ccc3c(c2)OCO3)[C@@H](NC(=O)c2ccc(-c3ccccc3)cc2)c2cc(OCCCO)ccc2N1C(=O)c1ccccc1`, the composite z-score in experiment [1] is 0.869; in experiment [5], 1.81; in [7], -0.137; in [8], 0.267; in [9] it was 0.643; in experiment [10], 0.0027. Moreover, the z-score in experiment [2] was 0.22 (inactive); in experiment [3], -0.661 (inactive); in [4], 0.712 (inactive); in experiment [6], 1.96 (inactive).
For `O=C1O[C@H](c2ccccc2)[C@H](c2ccccc2)N2[C@H]1[C@@H](C(=O)NC[C@H](O)c1ccccc1)[C@]1(C(=O)Nc3ccc(C#CCCO)cc31)[C@H]2c1ccc(O)cc1`, the composite z-score in [1] is -0.0718; in [5] it was -0.217; in [7], 0.0249; in experiment [8], -0.984; in [9], -0.415; in experiment [10], -0.194. For the same compound, the z-score in [2] is -0.383 (inactive); in experiment [3] it was -0.0869 (inactive); in [4], 0.105 (inactive); in experiment [6], 0.092 (inactive).
In the case of `C=CCOC(=O)[C@H]1[C@@H]2C(=O)O[C@@H](c3ccccc3)[C@@H](c3ccccc3)N2[C@@H](c2ccc(OCCOC(=O)[C@@H]3C[C@@H]4C(=O)NCC(=O)N4[C@@H]3c3ccc(O)cc3)cc2)[C@]12C(=O)Nc1ccccc12`, the composite z-score was 1.56 in [1]; 2.35 in [5]; -0.153 in experiment [7]; 1.81 in experiment [8]; 1.12 in experiment [9]; -0.0828 in experiment [10]. Further, the z-score is -4.85 (inactive) in [2], -0.234 (inactive) in experiment [3], 1.47 (inactive) in experiment [4] and 2.36 (inactive) in experiment [6].
In the case of `CS(=O)(=O)CCOC(=O)C1=CC(CCCO)=CC(c2cccs2)N(Cc2cc3c(cc2Br)OCO3)C=C1C(=O)OCCS(C)(=O)=O` (stereo not given), the composite z-score in [1] was 1.56; in experiment [5], 2.82; in experiment [7], -0.0379; in [8], 0.91; in experiment [9] it was 1.06; in experiment [10], 0.0503. The z-score in experiment [2] was 0.187 (inactive); in experiment [3] it was -1.16 (inactive); in experiment [4] it was -0.919 (inactive); in experiment [6] it was 0.734 (inactive).
On to `CN(C)C(=O)[C@@]1(CCC(=O)OC(C)(C)C)N=C(c2ccc(OCCCO)cc2)O[C@H]1c1ccccc1`, for which the composite z-score in experiment [1] was 1.41; in experiment [5], 3.55; in experiment [7], 0.346; in experiment [8], 0.94; in experiment [9], 0.0453; in [10] it was 0.0197. Further, the z-score in experiment [2] was -0.365 (inactive); in experiment [3], -0.0946 (inactive); in [4], -0.213 (inactive); in experiment [6], -0.444 (inactive).
In the case of `COC(=O)c1ccc(C(O)C2C=CC3C(=O)N(c4ccccc4)C(=O)C3N2Nc2ccc(C#N)cc2)o1` (stereo not given), the composite z-score in experiment [1] is 0.431; in experiment [5], 3.19; in [7], -0.0478; in experiment [8] it was 0.284; in [9], 0.927; in experiment [10], -0.0446. The z-score is -0.0337 (inactive) in experiment [2], 0.328 (inactive) in experiment [3], 0.989 (inactive) in experiment [4] and -1.07 (inactive) in experiment [6].
